Assay results from PubChem BioAssay (NCI).
“And” between values parts separate entries of the source, which are not always exact repeats. Identical values can stand only once. The panel holds about 83,000 compounds, 20% with a hit somewhere; the sample as a whole holds those more often.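 Percent growth is the endpoint: 0 to 100 indicates growth inhibition (40 means 60% inhibition), 0 means no net growth, and negative values indicate cell death.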 The source made the active and inactive calls. The calls were made as follows: active = growth percent below 10; inactive = the rest.

Experiments:
Test in all cases: NCI-60 one-dose screen, 48 h (100 = growth as untreated, 0 = no growth, -100 = all killed)
NCI-H226 lung = settings: 10 µM
NCI-H322M lung = settings: 10 µM
HOP-62 NSCLC = settings: 10 µM
NCI-H460 lung = settings: 10 µM
A549/ATCC NSCLC = settings: 10 µM
786-0 renal = settings: 10 µM
COLO 205 colon = settings: 10 µM
DU-145 prostate = settings: 10 µM
SF-268 CNS = settings: 10 µM
SF-295 CNS = settings: 10 µM
SF-539 CNS = settings: 10 µM
HCT-15 colon = settings: 10 µM
HT29 colon = settings: 10 µM
SNB-75 CNS = settings: 10 µM
SNB-19 CNS = settings: 10 µM
U251 CNS = settings: 10 µM
PC-3 prostate = settings: 10 µM
ACHN renal = settings: 10 µM
HL-60(TB) leukemia = settings: 10 µM unless noted
CCRF-CEM leukemia = settings: 10 µM

Measured: growth

CC1=C2C(=C[C@@](C)(COC(=O)c3ccc(S(=O)(=O)F)cc3)[C@@H]2OC(=O)c2ccc(S(=O)(=O)F)cc2)C(=O)[C@](C)(O)C12CC2
inactive: SNB-19 CNS 21.5% | PC-3 prostate 16.2% | CCRF-CEM leukemia 36.3%
active: NCI-H226 lung -6.08% | NCI-H322M lung 9.18% | HOP-62 NSCLC -20.3% | NCI-H460 lung 0.279% | A549/ATCC NSCLC 2.93% | 786-0 renal -44.2% | COLO 205 colon -78.1% | DU-145 prostate 5.79% | SF-268 CNS 2.06% | SF-295 CNS 1.3% | SF-539 CNS -4.86% | HCT-15 colon 0.515% | HT29 colon 2.13% | SNB-75 CNS -8.24% | U251 CNS -21.5% | ACHN renal -15.8% | HL-60(TB) leukemia 8.8%

O=C(CCCc1ccc(N(CCCl)CCCl)cc1)OCc1ccccc1
inactive: NCI-H226 lung 90.3% | NCI-H322M lung 103% | HOP-62 NSCLC 84.2% | NCI-H460 lung 53.1% | A549/ATCC NSCLC 78.9% | 786-0 renal 99% | COLO 205 colon 98% | DU-145 prostate 96.7% | SF-268 CNS 80.4% | SF-295 CNS 87.7% | SF-539 CNS 85.2% | HCT-15 colon 88.6% | HT29 colon 95.8% | SNB-75 CNS 84.9% | SNB-19 CNS 95.9% | U251 CNS 89.2% | PC-3 prostate 83.2% | ACHN renal 50.6% | HL-60(TB) leukemia 68.7% | CCRF-CEM leukemia 82.1%

CC1=C2C(=C[C@@](C)(C=O)[C@@H]2O)C(=O)[C@](C)(O)C12CC2
active: HOP-62 NSCLC 8.06% | NCI-H460 lung 5.09% | A549/ATCC NSCLC 8.13% | 786-0 renal 5.21% | COLO 205 colon -28.2% | DU-145 prostate 9.15% | SF-295 CNS 3.31% | SF-539 CNS -10.7% | HCT-15 colon 6.02% | HT29 colon 4.21% | SNB-75 CNS -3.53% | U251 CNS 4.74% | PC-3 prostate 6.53% | ACHN renal -18.5%
inactive: NCI-H226 lung 46.1% | NCI-H322M lung 26.5% | SF-268 CNS 12.2% | SNB-19 CNS 20.7% | CCRF-CEM leukemia 22.6%

C/C=C/CC(C)C(O)[C@H](NC(=O)[C@@H]1CCCN1C(=O)C(C)(C)NC(=O)CCCCCCCCC)C(=O)NC(C)(C)C(=O)N[C@@H](CCC(N)=O)C(=O)N[C@H](CCC(N)=O)C(=O)NC(C)(C)C(=O)NC(C)(C)C(=O)N[C@@H](CCC(N)=O)C(=O)N[C@H](CC(C)C)C(=O)N[C@H](CO)CC(C)C (some centres not stated)
15.8% (inactive) and -29.7% (active): PC-3 prostate
17.1% (inactive) and -70% (active): NCI-H460 lung
14.2% (inactive) and -83.8% (active): 786-0 renal
inactive: A549/ATCC NSCLC 49.3% and 26.3%
active: COLO 205 colon -82.7% and -41.1% | DU-145 prostate -71% and -43.1% | SF-268 CNS -14.2% and -46.2% | SF-295 CNS -20.9% and -75.3% | SF-539 CNS -33.1% and -100% | HCT-15 colon 4.12% and 4.44% | HT29 colon 4.29% and 5.04% | SNB-75 CNS -15.2% and -83.2% | U251 CNS 0.668% and -89.7% | CCRF-CEM leukemia -12.7% and -38.8%
39.9% (inactive) and -7.7% (active): NCI-H322M lung
14.5% (inactive) and -95.4% (active): SNB-19 CNS
43.7% (inactive) and -32% (active): ACHN renal
20.7% (inactive) and -41.7% (active): HOP-62 NSCLC
24.6% (inactive) and -36.3% (active): NCI-H226 lung

C[C@@H]1CCC/C=C/[C@H]2C[C@@H](O)C[C@@H]2[C@@H](O)/C=C/C(=O)O1
inactive: NCI-H460 lung 18.2% | A549/ATCC NSCLC 16.1% | DU-145 prostate 28.4% | SF-268 CNS 17.6% | SF-295 CNS 21.6% | SF-539 CNS 31.7% | HCT-15 colon 11.2% | SNB-75 CNS 47% | SNB-19 CNS 30.2% | U251 CNS 17.6% | PC-3 prostate 19.5% | CCRF-CEM leukemia 12.3%
active: NCI-H226 lung 7.32% | NCI-H322M lung 6.35% | HOP-62 NSCLC 1.72% | 786-0 renal -31.4% | COLO 205 colon -84.3% | HT29 colon 0.531% | ACHN renal 9.31% | HL-60(TB) leukemia -22.7%

CC1=C2C(=O)[C@](C)(CO)C=C2C(=O)[C@](C)(O)C12CC2
inactive: NCI-H226 lung 74.7% | NCI-H322M lung 61.6% | HOP-62 NSCLC 22% | A549/ATCC NSCLC 13.2% | SF-268 CNS 10.5% | SNB-75 CNS 38.9% | SNB-19 CNS 60.2% | PC-3 prostate 21.6% | CCRF-CEM leukemia 13.9%
active: NCI-H460 lung 5.34% | 786-0 renal 5.58% | COLO 205 colon -12.1% | DU-145 prostate 7.23% | SF-295 CNS 6.45% | SF-539 CNS 4.6% | HCT-15 colon -9.55% | HT29 colon 2.57% | U251 CNS 8.4% | ACHN renal -21.9%
